Assays:
[1] = target: T1, N4 mini-vRNAP (His-tagged) (Bacteriophage N4, UniProt Q859P9 SEQ:34-1143); test: filter; two orders of magnitude reduction; details: tags: N-terminal hexahistidine (pBAD); label: 32P end-label; hairpin, 8 bp stem; ssDNA; [none]
T1 chain: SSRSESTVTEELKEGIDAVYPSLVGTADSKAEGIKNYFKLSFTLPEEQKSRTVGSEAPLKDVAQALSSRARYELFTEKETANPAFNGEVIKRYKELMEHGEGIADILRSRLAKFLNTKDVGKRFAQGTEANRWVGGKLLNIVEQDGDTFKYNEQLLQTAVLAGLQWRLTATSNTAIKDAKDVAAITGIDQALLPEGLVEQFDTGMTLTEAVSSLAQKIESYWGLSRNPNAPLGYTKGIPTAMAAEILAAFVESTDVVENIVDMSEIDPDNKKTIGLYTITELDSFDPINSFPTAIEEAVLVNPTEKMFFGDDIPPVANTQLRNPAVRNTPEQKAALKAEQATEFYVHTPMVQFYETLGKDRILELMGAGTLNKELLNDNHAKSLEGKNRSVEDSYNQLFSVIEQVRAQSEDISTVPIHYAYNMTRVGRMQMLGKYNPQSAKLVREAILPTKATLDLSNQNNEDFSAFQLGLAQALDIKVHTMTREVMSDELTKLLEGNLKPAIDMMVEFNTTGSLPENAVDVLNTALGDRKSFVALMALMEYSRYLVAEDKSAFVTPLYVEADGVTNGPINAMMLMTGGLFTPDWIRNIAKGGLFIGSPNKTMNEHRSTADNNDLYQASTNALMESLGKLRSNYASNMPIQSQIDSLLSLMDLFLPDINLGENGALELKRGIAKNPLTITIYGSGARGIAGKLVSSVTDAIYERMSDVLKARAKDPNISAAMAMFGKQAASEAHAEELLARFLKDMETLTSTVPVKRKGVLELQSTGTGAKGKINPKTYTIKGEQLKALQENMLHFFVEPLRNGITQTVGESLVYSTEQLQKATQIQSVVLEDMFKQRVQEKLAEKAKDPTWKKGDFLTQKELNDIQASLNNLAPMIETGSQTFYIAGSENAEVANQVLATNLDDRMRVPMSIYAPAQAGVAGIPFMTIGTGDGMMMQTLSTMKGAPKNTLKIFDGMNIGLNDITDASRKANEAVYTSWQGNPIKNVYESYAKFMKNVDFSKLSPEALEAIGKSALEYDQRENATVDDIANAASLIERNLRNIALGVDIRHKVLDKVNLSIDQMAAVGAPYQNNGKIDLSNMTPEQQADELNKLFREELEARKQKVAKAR

[2] = target: T1, N4 mini-vRNAP (His-tagged); test: filter; further one order of magnitude reduction; details: tags: N-terminal hexahistidine (pBAD); label: 32P end-label; hairpin; ssDNA; [none]

Row | Sequence | binding signal [1] | binding signal [2]
1 | TCCAAAAGAAGCGGAGCTTCTTT | ~100 fold lower affinity than wild type | –
2 | TCCAAAAGAAGCGGAGCTTCTTTTG | – | ~1000 fold lower affinity than wild type
